PTAP TSG101 blk – blocks PTAP/TSG101 interaction to inhibit HIV-1 budding; Fluorescence polarization, FITC-PTAP peptide / Tsg101 binding; Potency, µM (series often up to 115 µM), inactives show top-dose activity change, negative = inhibition, actives largely listed as inhibitors; 340,000 tested, under 10 active; active means well fitted inhibition curve with a large enough effect in the main read-out, with a control signal flat, not every such curve was filed as active; inconclusive means small, poorly fitted or top-dose-only effect, or effect the other way, or a change in a side signal; inactive means no such curve, though single readings can be large or run the other way; further: potency means the concentration at half of the fitted maximal effect; % of control where 0% means no effect
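Tsg101 binding domain (10 uM final) was mixed with compound and a FITC-labeled PTAP peptide (50 nM final) in HEPES pH 7.5 buffer with NaCl, Tween 20, EDTA and TCEP; fluorescence polarization was read after 20 min at r.t.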
PLK1 PBD block – PLK1 (human) polo-box domain binding inhibition | P53350 | Plk1 PBD binding of FITC phosphopeptide, fluorescence polarization | Potency, µM, for inactives: max response, negative = inhibition, actives largely listed as inhibitors | hit rate 2.8% among 360,000 | AID 720504; further: potency means the concentration at half of the fitted maximal effect; series mostly up to about 57 µM; on the % scale 0 is the no-effect control and ±100 the full control effect; nearly all actives have a fitted effect of over 65% in size
TSHR antag – blocks TSH signaling through the human TSH receptor; P16473; TSHR-expressing cells, TSH-stimulated cAMP HTRF, 2 h; hits give low values; activity change, negative = inhibition, % at 11.5 µM; AID 504810; hit rate 0.2% among 330,000;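 active means activity change below a set negative limit, meaning inhibition stronger than a set level, cut at about -70% in these data; inconclusive means activity change between two set negative limits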; further: on the % scale 0 is the no-effect control and ±100 the full control effect
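TSHR-expressing cells were treated with compounds, then stimulated with TSH at EC80 (4nM final) for 2 hours at 37 deg C. Cellular cAMP was measured by HTRF competition between lysate cAMP and cAMP-d2 for a cryptate-labelled anti-cAMP antibody.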
uPA generation – blocks generation of uPA at the cell surface | hit rate 0.31% among 330,000 | cell surface uPA generation assay, qHTS | Potency, µM (highest dose often 38.3 µM), for inactives: at the top dose activity change, negative = inhibition, hits mostly inhibitors | AID 540303; active means well fitted inhibition curve with a large enough effect; inconclusive means small, poorly fitted or top-dose-only effect; inactive means no such curve, though single readings can be large or run the other way; tested in mouse RAW 264.7 cells; further: potency means the concentration at half of the fitted maximal effect; on the % scale 0 is the no-effect control and ±100 the full control effect; nearly all actives have a fitted effect of over 55% in size
VDR inh – inhibitors of human vitamin D receptor; P11473; VDR-SRC2-3 peptide fluorescence polarization, 2 h; Potency, µM, for inactives: max response, negative = inhibition, hits mostly inhibitors; hit rate 0.93% among 400,000; AID 504847; further: potency means the concentration at half of the fitted maximal effect; on the % scale 0 is the no-effect control and ±100 the full control effect
Target sequence (P11473 whole entry, looked up): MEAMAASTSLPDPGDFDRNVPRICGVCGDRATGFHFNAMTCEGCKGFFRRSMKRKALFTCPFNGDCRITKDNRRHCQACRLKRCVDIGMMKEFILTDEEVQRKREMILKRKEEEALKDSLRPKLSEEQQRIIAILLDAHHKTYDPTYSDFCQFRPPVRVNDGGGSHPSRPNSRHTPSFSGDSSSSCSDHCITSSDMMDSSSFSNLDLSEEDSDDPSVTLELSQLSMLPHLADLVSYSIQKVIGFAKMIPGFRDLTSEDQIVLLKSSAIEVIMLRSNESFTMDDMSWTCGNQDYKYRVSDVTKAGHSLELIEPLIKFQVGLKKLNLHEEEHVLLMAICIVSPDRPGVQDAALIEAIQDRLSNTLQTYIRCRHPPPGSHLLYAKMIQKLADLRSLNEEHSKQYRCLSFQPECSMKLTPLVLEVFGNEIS
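VDR–SRC2-3 interaction, FP format. Cmpds 23 nl via pintool, brief spin, 2 h ambient incubation.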
The depositor's hits bear a star; ! = a repeat was not active. The list is not random: actives were taken first. Their share in the collection is about 3.1%. Unless noted, the call rests on the fitted dose curve; in most records, active means well fitted curve in the direction sought with a large enough effect; inconclusive means small, poorly fitted or top-dose-only effect, or another doubt; inactive means no such curve, though single readings can be large; an effect the other way counts as inactive or inconclusive.

Results for Cc1ccc2[nH]c(=O)c(CN(C)C(=O)c3cccs3)cc2c1 ?
PTAP TSG101 blk: -5.5%; PLK1 PBD block: 29.9µM*; TSHR antag: 2.6; uPA generation: -2.5%; VDR inh: -12.5%

What do the screens show for `COc1ccc2nc(NC(=S)N(C)C)sc2c1`?
PTAP TSG101 blk: -1.5%; PLK1 PBD block: 5.32µM*; TSHR antag: -19.0; uPA generation: -1.6%; VDR inh: inconclusive

Results for Cc1nc(-c2ccccc2)sc1-c1ccc(SCC(=O)NCc2ccc(F)cc2)nn1 ?
VDR inh: 7.8%

What do the screens show for `CCN(CC)c1nc2ccccc2nc1C(C#N)C(=O)NCCc1ccccc1` (centres undefined)?
PTAP TSG101 blk: inconclusive; PLK1 PBD block: 13.4µM*; TSHR antag: -14.8; uPA generation: 5.3%; VDR inh: -16.2%

Results for CSc1ccc(CNC(=O)C2CCN(c3nnc(-n4cccc4CNc4ccc(C)cc4)s3)CC2)cc1 ?
VDR inh: -6.6%

Results for COC(=O)/C=C/C(C)=C/C=C/C(C)=C/C=C/C=C(C)/C=C/C=C(C)/C=C/C(=O)O ?
VDR inh: 89.1µM*

Results for CN(C)c1ccc2c(O)cc(=O)n(C)c2c1 ?
PTAP TSG101 blk: -3.6%; PLK1 PBD block: -28.2%; TSHR antag: -6.1; VDR inh: 31.6µM*

Results for CC1(OC(=O)c2ccc(Cl)nc2)C(=O)C=C2C=C(c3ccsc3)OC=C2C1=O (centres undefined) ?
VDR inh: 5.1%

What do the screens show for `Cc1cccc(NC(=O)Nc2c(C)n(C)n(-c3ccccc3)c2=O)c1`?
PTAP TSG101 blk: -6.0%; PLK1 PBD block: 23.8µM*; TSHR antag: 5.6; uPA generation: 3.7%; VDR inh: inconclusive

Results for O=C(O)C(S)C(S)C(=O)O (centres undefined) ?
PTAP TSG101 blk: 0.7%; PLK1 PBD block: 8.44µM*; uPA generation: 0.1%; VDR inh: inconclusive

How did Cc1cc(N2CCN(c3ccc(C(F)(F)F)cc3[N+](=O)[O-])CC2)c2ccccc2n1 do in these assays?
PTAP TSG101 blk: -6.7%; PLK1 PBD block: 1.0%; TSHR antag: -6.6; uPA generation: 14.1µM*; VDR inh: -6.9%

How did Cc1ccc(-n2c(Cl)c(Cl)nc(Cl)c2=O)cc1 do in these assays?
PTAP TSG101 blk: -0.8%; PLK1 PBD block: 2.67µM*; TSHR antag: -95.3*; uPA generation: -20.0%; VDR inh: inconclusive

What do the screens show for `COc1ccc(Cl)cc1NC(=O)CN(C)C(=O)c1cc2c(F)cccc2s1`?
PTAP TSG101 blk: 0.5%; PLK1 PBD block: 0.5%; TSHR antag: -7.8; uPA generation: 6.31µM*; VDR inh: -5.3%

How did COc1ccc(CCNc2ncnc3c2c(C)c(C)n3CCO)cc1OC do in these assays?
PTAP TSG101 blk: -2.9%; PLK1 PBD block: 26.7µM*; TSHR antag: -9.2; uPA generation: -16.0%; VDR inh: inconclusive

Results for C=CCOc1ccccc1C(=O)/C=C1/C(=O)Nc2ccccc21 ?
PTAP TSG101 blk: -4.4%; PLK1 PBD block: inconclusive; TSHR antag: -14.3; uPA generation: inconclusive; VDR inh: 22.4µM*

How did Cc1ccccc1OCC(=O)NCC(=O)N/N=C/c1cccc([N+](=O)[O-])c1 do in these assays?
TSHR antag: -0.7

How did NC(Cc1cnc[nH]1)C(=O)Nc1ccc2ccccc2c1 (centres undefined) do in these assays?
VDR inh: 2.2%

Results for C=CCNC(=O)Nc1cc(Cl)ccc1OC ?
PTAP TSG101 blk: -4.2%; PLK1 PBD block: 26.7µM*; TSHR antag: -5.1; uPA generation: -3.2%; VDR inh: -9.9%

Results for CCC1=NN2C(=N)/C(=C/c3ccc(OS(=O)(=O)c4ccccc4)cc3)C(=O)N=C2S1 ?
PTAP TSG101 blk: -1.8%; PLK1 PBD block: inconclusive; TSHR antag: 14.6; uPA generation: 1.3%; VDR inh: inconclusive

Results for Cc1onc(-c2c(F)cccc2Cl)c1C(=O)OCc1cnc(Cl)s1 ?
PTAP TSG101 blk: -2.2%; PLK1 PBD block: 2.2%; TSHR antag: -13.5; uPA generation: -30.0%; VDR inh: -8.5%

How did Nc1c(C(=O)NCc2cccnc2)sc(=S)n1-c1ccccc1 do in these assays?
PTAP TSG101 blk: -1.0%; PLK1 PBD block: 16.8µM*; TSHR antag: -7.8; VDR inh: inconclusive

What do the screens show for `COc1ccccc1CNc1nc(C)c(C(C)=O)s1`?
PTAP TSG101 blk: 0.1%; PLK1 PBD block: 15µM*; TSHR antag: -5.5; uPA generation: 1.4%; VDR inh: -4.8%

Results for Cc1cccc(N(CC(=O)NC(C)c2ccccc2)S(=O)(=O)c2ccccc2)c1C (centres undefined) ?
VDR inh: 1.8%

What do the screens show for `CCCc1sc(N2CCCC(C(N)=O)C2)nc1-c1ccccc1` (centres undefined)?
PTAP TSG101 blk: -7.6%; PLK1 PBD block: 23.8µM*; TSHR antag: 0.2; uPA generation: -3.7%; VDR inh: 79.4µM*

Results for COc1ccccc1CNc1nc(C)c(C(=O)N(C)C)s1 ?
PTAP TSG101 blk: 0.7%; PLK1 PBD block: 23.8µM*; TSHR antag: -16.7; uPA generation: -2.0%; VDR inh: inconclusive

How did O=C(Nc1ccccc1[N+](=O)[O-])c1cncc(Br)c1 do in these assays?
PTAP TSG101 blk: -4.7%; PLK1 PBD block: 29.9µM*; TSHR antag: 2.4; uPA generation: -4.1%; VDR inh: -20.9%

What do the screens show for `CC1=C(C(=O)NCc2cccc(F)c2)C2(CCCCC2)OC1=O`?
VDR inh: 4.5%

Results for CCc1ccc(C(=O)c2cn(CC(=O)Nc3ccc4c(c3)OCO4)c3cc(OC)c(OC)cc3c2=O)cc1 ?
VDR inh: -5.8%

What do the screens show for `CCN(CC(=O)Nc1ccc(OC)cc1)C(=O)c1ccc([N+](=O)[O-])cc1`?
PTAP TSG101 blk: -14.9%; PLK1 PBD block: 6.7µM*; TSHR antag: 3.8; uPA generation: -2.0%; VDR inh: inconclusive

How did O=C(O)c1cccc(-n2cccc2/C=C2\NC(=O)N(Cc3ccc(F)cc3)C2=O)c1 do in these assays?
PTAP TSG101 blk: -4.2%; PLK1 PBD block: inconclusive; TSHR antag: -19.5; uPA generation: -0.3%; VDR inh: -19.6%

What do the screens show for `COc1ccc2c(c1)C(=O)[C@H](OC(=O)NCCOc1ccccc1)[C@@H](c1ccc(OC)c(Br)c1)O2`?
VDR inh: 0.7%

How did Cc1cccc(C(=O)Nc2nnc(S(=O)(=O)N(C)Cc3ccco3)s2)c1 do in these assays?
PTAP TSG101 blk: -2.1%; PLK1 PBD block: inconclusive; TSHR antag: -18.6; uPA generation: -1.3%; VDR inh: 89.1µM*!

What do the screens show for `CC1=C(c2ccc(C)cc2)S(=O)(=O)NC1=NCc1ccccc1Cl`?
VDR inh: 11.8%

What do the screens show for `CCCC1=C(C(=O)OCC)C(c2cc(Cl)cc(OC)c2OCC(=O)OCC)NC(=O)N1` (centres undefined)?
PTAP TSG101 blk: -5.2%; PLK1 PBD block: 29.9µM*; TSHR antag: -1.2; uPA generation: 4.4%; VDR inh: -8.2%

What do the screens show for `O=C(NC1c2ccccc2-c2ccccc21)c1ccccc1`?
PTAP TSG101 blk: -6.7%; PLK1 PBD block: 26.7µM*; TSHR antag: -10.8; uPA generation: 16.0%; VDR inh: -22.2%

What do the screens show for `Cc1ccc(NS(=O)(=O)c2ccc(C(=O)N3CCN(S(=O)(=O)c4ccccc4)CC3)cc2)cc1`?
PTAP TSG101 blk: 2.0%; PLK1 PBD block: 0.7%; TSHR antag: -18.7; uPA generation: 7.08µM*; VDR inh: 14.2%

High-throughput results: PubChem, National Center for Advancing Translational Sciences (NCATS)
